Results on 120 molecules are retold here after PubChem BioAssay (NCATS).

The test system of the test is HIV-1 nucleocapsid protein NCp7 (binding to TG oligonucleotide). As to the kind of experiment: HIV Nucleocapsid (AID 346).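 Also: potency is for inhibitors that block NC binding and lower polarization.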 The conditions noted are these: HIV-1 NC / fluorescein-TGTGTGTG probe, fluorescence polarization. The procedure, abridged: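 10 nM TG4xF probe with 100 nM nucleocapsid protein in high-salt Hepes pH 7.5 (250mM NaCl) containing 1uM ZnCl2 and reducing agents. Compound inhibition of binding was read as fluorescein polarization after 1 hr at room temperature.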
Background: Fluorescence polarisation rises when a labelled molecule tumbles more slowly, as on binding a larger partner.

A number with no mark means an inactive call. Calls of active or inactive are those of the source. No rule for the calls is given here.
Potency is read from the fitted curve at half-maximal effect.

Consider `COc1ccc(Oc2ncc3ncc(=O)n(C)c3n2)cc1`, for which the Potency was over 20 µM.

Take `CN(C)c1ccc(-c2cncnc2NCc2cccnc2)cc1`: the Potency is over 20 µM.

For `Cc1nc2cnc(N3CCN(C)CC3)nc2n(-c2ccccc2)c1=O`, the Potency is over 20 µM.

Consider `CN(C)Cc1ccccc1-c1nc(NC2CC2)c2ccccc2n1`, for which the Potency is over 20 µM.

For `N#Cc1ccc(CN2CCCC3(CCN(C(=O)c4csnn4)CC3)C2)cc1`, the Potency was over 20 µM.

Regarding `CN(C)Cc1ccccc1-c1ccc2ncnc(N(C)Cc3ccco3)c2c1`, the Potency is over 20 µM.

Turning to `COc1ccc(NC(=O)N2CC3(CCN(S(=O)(=O)c4ccccc4)CC3)C2)cc1`, the Potency is over 20 µM.

Take `O=C(c1ccco1)N1CCC[C@@]2(CCN(c3cccc(-c4ccccc4)c3)C2)C1`: the Potency was over 20 µM.

`COc1ccc(-c2nc3cnc(Oc4cccc(Cl)c4)nc3n(C3CC3)c2=O)cc1`: the Potency was over 20 µM.

Turning to `COc1ccc(NC(=O)N2CCCC3(CCN(S(C)(=O)=O)CC3)C2)cc1`, the Potency was over 20 µM.

Take `Cn1c(=O)c(-c2cccs2)nc2cncnc21`: the Potency was over 20 µM.

In the case of `CN(C)Cc1ccccc1-c1cc(N(C)C)ncn1`, the Potency is over 20 µM.

As for `N#Cc1cccc(NC(=O)N2CCCC3(CCN(C(=O)c4cnccn4)CC3)C2)c1`, the Potency is over 20 µM.

Turning to `COCCn1c(=O)c(-c2cc(F)cc(F)c2)nc2cnc(N3CCN(C)CC3)nc21`, the Potency was over 20 µM.

On to `CC(=O)NCCNc1ccnc(-c2ccccc2C(F)(F)F)n1`, for which the Potency was over 20 µM.

For `COc1ccc(C(=O)N2CCC3(CCCN(CC(C)C)C3)CC2)cc1`, the Potency was over 20 µM.

As to `O=C(c1csnn1)N1CCC[C@@]2(CCN(Cc3ccccc3)C2)C1`, the Potency is over 20 µM.

On to `N#CCCn1c(=O)c(CCc2ccccc2)nc2cnc(N3CCOCC3)nc21`, for which the Potency is over 20 µM.

With `COCCNc1ncnc2ccc(-c3cccc(NS(C)(=O)=O)c3)cc12`, the Potency was over 20 µM.

`N#CCCn1c(=O)c(-c2ccc(F)cc2)nc2cnc(Oc3cccc(Cl)c3)nc21`: the Potency is over 20 µM.

`COc1ccc(-n2c(=O)c(CCc3ccccc3)nc3cnc(N(C)C)nc32)cc1`: the Potency is over 20 µM.

Regarding `Cc1nc2cnc(N3CCN(C)CC3)nc2n(Cc2ccc(F)cc2)c1=O`, the Potency was over 20 µM.

Regarding `CCNc1ncc2nc(CCc3ccccc3)c(=O)n(C3CC3)c2n1`, the Potency was over 20 µM.

With `O=c1c(-c2ccc(Cl)cc2)nc2cnc(Nc3ccccc3)nc2n1C1CC1`, the Potency was over 20 µM.

For `FC(F)(F)c1cc(CN2CCC3(CCNCC3)CC2)cc(C(F)(F)F)c1`, the Potency is over 20 µM.

As for `COc1ccccc1-c1cncnc1NCCNC(C)=O`, the Potency was over 20 µM.

Turning to `c1ccc(Nc2nc(-c3ccc4c(c3)OCO4)nc3ccccc23)cc1`, the Potency is over 20 µM.

Turning to `O=c1cnc2cnc(N3CCOCC3)nc2n1Cc1ccc(F)cc1`, the Potency was 20.6 µM.

As to `COCCNc1ncncc1-c1c(C)noc1C`, the Potency was over 20 µM.

For `CN(C)c1ccc(-c2nccc(NCCN3CCOCC3)n2)cc1`, the Potency was over 20 µM.

Turning to `COc1ccc(-c2nc3cnc(N4CCN(C)CC4)nc3n(Cc3cccc(OC)c3)c2=O)cc1`, the Potency was over 20 µM.

Take `O=C(c1ccco1)N1CCC2(CC1)CCN(c1ccc(-c3ccccc3)cc1)CC2`: the Potency was over 20 µM.

For `CC(C)CN1CCCC2(CCN(C(=O)c3cccn3C)CC2)C1`, the Potency is over 20 µM.

On to `O=C(Nc1cccc(F)c1)N1CCC2(CC1)CCN(C(=O)c1ccco1)CC2`, for which the Potency was over 20 µM.

Regarding `COc1ncc2nc(-c3cc(F)cc(F)c3)c(=O)n(Cc3cccs3)c2n1`, the Potency was over 20 µM.

For the molecule `Cc1noc(C)c1-c1cncnc1NCCN1CCOCC1`, the Potency was over 20 µM.

Turning to `CC(=O)NCCNc1cc(-c2ccccc2C(F)(F)F)ncn1`, the Potency is over 20 µM.

Take `O=C(Oc1ccccc1)N1CCC2(CCCN(c3cccc(-c4ccccc4)c3)C2)CC1`: the Potency was over 20 µM.

Take `COc1ccc(C(=O)N2CCC3(CC2)CCN(c2cccc(-c4ccccc4)c2)CC3)cc1`: the Potency is over 20 µM.

Regarding `Cn1cccc1C(=O)N1CCC[C@@]2(CCN(C(=O)Nc3cccc(F)c3)C2)C1`, the Potency was over 20 µM.

As for `N#Cc1ccc(CN2CCCC3(CCN(S(=O)(=O)c4ccccc4)CC3)C2)cc1`, the Potency was over 20 µM.

Take `CS(=O)(=O)Nc1cccc(-c2nccc(-n3ccnc3)n2)c1`: the Potency was over 20 µM.

As for `COc1ccccc1-c1ccc2ncnc(NCc3cccnc3)c2c1`, the Potency was over 20 µM.

As to `COc1ncc2nc(-c3cccs3)c(=O)n(CCC#N)c2n1`, the Potency is over 20 µM.

As to `Cn1cc(-c2nc3cnc(N4CCNCC4)nc3n(-c3ccccc3)c2=O)c2ccccc21`, the Potency was over 4 µM.

Regarding `CCNc1ncc2ncc(=O)n(C3CC3)c2n1`, the Potency is over 20 µM.

In the case of `c1nc(N2CCNCC2)c2cc(-c3ccc4c(c3)OCO4)ccc2n1`, the Potency was over 20 µM.

In the case of `CN1CCN(c2ncnc3ccc(-c4cccnc4)cc23)CC1`, the Potency is over 20 µM.

Consider `O=C(c1cccc(F)c1)N1CCC2(CCCN(c3cccc(-c4ccccc4)c3)C2)CC1`, for which the Potency is over 20 µM.

As for `Cc1noc(C)c1-c1cc(NCc2cccs2)ncn1`, the Potency is over 20 µM.

Turning to `Cc1noc(C)c1-c1cc(Nc2ccccc2)ncn1`, the Potency is over 20 µM.

For the molecule `Cc1nc2cncnc2n(-c2ccccc2)c1=O`, the Potency is over 20 µM.

In the case of `O=C(c1ccncc1)N1CCC[C@@]2(CCN(c3ccccc3)C2)C1`, the Potency is over 20 µM.

On to `O=C(c1ccncc1)N1CCC2(CC1)CCN(c1ccncc1)CC2`, for which the Potency was over 20 µM.

Turning to `Cc1cnc(CNc2ncnc3ccc(-c4ccccc4C#N)cc23)cn1`, the Potency is over 20 µM.

Take `COc1ccc(NC(=O)N2CCCC3(CCN(C(=O)c4c(C)noc4C)CC3)C2)cc1`: the Potency was over 20 µM.

On to `COc1ccc(CNc2ncncc2-c2cccc(NS(C)(=O)=O)c2)c(OC)c1`, for which the Potency was over 20 µM.

Regarding `COc1ccccc1CNc1ncnc2ccc(-c3cccc(C#N)c3)cc12`, the Potency is over 20 µM.

With `COc1ccccc1CNc1ncnc2ccc(-c3ccc(N(C)C)cc3)cc12`, the Potency is over 20 µM.

In the case of `CN(C)c1ncc2nc(-c3ccc(F)cc3)c(=O)n(CCC#N)c2n1`, the Potency was over 4 µM.

Take `Cc1nc2cnc(N3CCN(C)CC3)nc2n(C2CC2)c1=O`: the Potency is over 20 µM.

For the molecule `Clc1ccccc1-c1nccc(-n2ccnc2)n1`, the Potency was over 20 µM.

For `Cc1noc(C)c1C(=O)N1CCC2(CCN(Cc3nccs3)CC2)CC1`, the Potency was over 20 µM.

Consider `CCNc1ncc2nc(-c3ccc(OC)cc3)c(=O)n(C)c2n1`, for which the Potency is over 20 µM.

For `c1ccc2c(NCCN3CCOCC3)nc(-c3ccc4c(c3)OCO4)nc2c1`, the Potency is over 20 µM.

In the case of `N#Cc1cccc(-c2ccc3ncnc(NCc4ccccc4)c3c2)c1`, the Potency is over 20 µM.

Regarding `Cc1noc(C)c1-c1nccc(-n2ccnc2)n1`, the Potency was over 20 µM.

`O=C(c1cccc(F)c1)N1CCC2(CCCN(Cc3ccncc3)C2)CC1`: the Potency is over 20 µM.

`COC(=O)N1CCC2(CCN(Cc3ccccc3OC)CC2)CC1`: the Potency was over 20 µM.

For the molecule `COc1ccc(NC(=O)N2CC[C@@]3(CCCN(C(=O)c4ccc(OC)cc4)C3)C2)cc1`, the Potency is over 20 µM.

With `CN(C)Cc1ccccc1-c1nccc(NCc2cccs2)n1`, the Potency is over 20 µM.

As for `O=C(c1cccc(F)c1)N1CCC2(CCN(Cc3nccs3)CC2)CC1`, the Potency was over 20 µM.

`COc1cccc(Cn2c(=O)c(-c3cn(C)c4ccccc34)nc3cnc(N4CCOCC4)nc32)c1`: the Potency was over 20 µM.

Turning to `N#CCCn1c(=O)c(CCc2ccccc2)nc2cnc(Oc3ccccc3)nc21`, the Potency is over 20 µM.

`O=C(c1cc(C(F)(F)F)cc(C(F)(F)F)c1)N1CCC2(CC1)CCN(c1ccccc1)CC2`: the Potency is over 20 µM.

Take `O=S(=O)(c1ccccc1)N1CCC2(CC1)CN(c1ccccn1)C2`: the Potency is over 20 µM.

Regarding `CCNc1ncc2ncc(=O)n(CCOC)c2n1`, the Potency was over 20 µM.

For the molecule `COc1ccccc1-c1nc(NCCN2CCOCC2)c2ccccc2n1`, the Potency was over 20 µM.

Consider `CN(C)c1cc(-c2cccc(NS(C)(=O)=O)c2)ncn1`, for which the Potency is over 20 µM.

With `O=c1c(-c2cccs2)nc2cnc(Oc3cccc(Cl)c3)nc2n1C[C@H]1CCCO1`, the Potency was over 20 µM.

With `Cc1cccc(CNc2cc(-c3c(C)noc3C)ncn2)c1`, the Potency was over 20 µM.

Take `COc1ccccc1CNc1ccnc(-c2ccccc2OC)n1`: the Potency was over 20 µM.

As for `O=C(c1cc(C(F)(F)F)cc(C(F)(F)F)c1)N1CCC2(CCCN(c3ccncc3)C2)CC1`, the Potency is over 20 µM.

In the case of `COc1ccc(NC(=O)N2CCCC3(CCNCC3)C2)cc1`, the Potency is over 20 µM.

Consider `O=C(c1cc(C(F)(F)F)cc(C(F)(F)F)c1)N1CCC2(CC1)CCN(c1ncccn1)CC2`, for which the Potency is over 20 µM.

Regarding `O=C(c1ccco1)N1CCC2(CCCN(Cc3ccccc3)C2)CC1`, the Potency was over 20 µM.

Take `COc1ccc(-c2nc3cnc(N(C)C)nc3n(C3CC3)c2=O)cc1`: the Potency was over 20 µM.

Consider `FC(F)(F)c1ccccc1-c1nc(NCc2cccnc2)c2ccccc2n1`, for which the Potency was over 20 µM.

Turning to `COc1ccc(C(=O)N2CCC3(CCN(Cc4ccccc4)CC3)CC2)cc1`, the Potency is over 20 µM.

For the molecule `CNc1ccnc(-c2ccccc2OC)n1`, the Potency is over 20 µM.

For the molecule `O=C(c1cnccn1)N1CCC2(CC1)CN(c1ccccc1)C2`, the Potency was over 20 µM.

Regarding `CCNc1ncc2nc(-c3cc(F)cc(F)c3)c(=O)n(C3CC3)c2n1`, the Potency is over 20 µM.

Take `Cn1c(=O)c(-c2cccs2)nc2cnc(OCc3ccccc3)nc21`: the Potency was over 20 µM.

Take `O=C(c1ccncc1)N1CCC2(CC1)CCN(c1cccc(-c3ccccc3)c1)CC2`: the Potency was over 20 µM.

For the molecule `CN(Cc1ccco1)c1ncnc2ccc(-c3ccccc3Cl)cc12`, the Potency was over 20 µM.

Take `COc1ccc(-n2c(=O)c(-c3ccccc3)nc3cnc(N4CCOCC4)nc32)cc1`: the Potency is over 20 µM.

Take `N#Cc1ccccc1-c1ccc2ncnc(NCc3cccnc3)c2c1`: the Potency was over 20 µM.

As for `CC(=O)NCCNc1ncncc1-c1ccccc1CN(C)C`, the Potency is over 20 µM.

In the case of `O=c1cnc2cnc(Nc3ccccc3)nc2n1C[C@H]1CCCO1`, the Potency is over 20 µM.

For `Cc1cnc(CNc2cc(-c3ccccc3CN(C)C)ncn2)cn1`, the Potency was over 20 µM.

In the case of `N#Cc1cccc(-c2ccc3ncnc(NCCN4CCOCC4)c3c2)c1`, the Potency is over 20 µM.

For `Cn1cc(-c2nc3cncnc3n(Cc3ccc(F)cc3)c2=O)c2ccccc21`, the Potency was over 20 µM.

On to `CNc1nc(-c2ccc3c(c2)OCO3)nc2ccccc12`, for which the Potency was over 20 µM.

Consider `O=C(Nc1ccccc1)N1CC[C@@]2(CCCN(C(=O)c3csnn3)C2)C1`, for which the Potency is over 20 µM.

Take `Cn1cccc1C(=O)N1CCC[C@@]2(CCN(Cc3ccc(C#N)cc3)C2)C1`: the Potency is over 20 µM.

For the molecule `Cc1ccccc1-c1nc(NC2CCNCC2)c2ccccc2n1`, the Potency was over 20 µM.

`COc1cccc(-c2nc(N3CCNCC3)c3ccccc3n2)c1`: the Potency is over 20 µM.

For `CC(C)CN1CC[C@@]2(CCCN(C(=O)c3cccc(F)c3)C2)C1`, the Potency is over 20 µM.

`COc1cccc(-c2ccc3ncnc(NCc4cccnc4)c3c2)c1`: the Potency was over 20 µM.

Consider `FC(F)(F)c1ccccc1-c1nc(N2CCNCC2)c2ccccc2n1`, for which the Potency is over 20 µM.

In the case of `Clc1ccccc1-c1nccc(NCc2cccs2)n1`, the Potency is over 20 µM.

`Cc1ccccc1-c1ccc2ncnc(N(C)C)c2c1`: the Potency is over 20 µM.

On to `COc1ccccc1CNc1ccnc(-c2ccccc2Cl)n1`, for which the Potency was over 20 µM.

Regarding `O=c1c(-c2cccs2)nc2cnc(Nc3ccccc3)nc2n1C[C@H]1CCCO1`, the Potency is 4.11 µM (active).

On to `CC(C)NC(=O)N1CCC2(CC1)CCN(S(=O)(=O)c1ccccc1)CC2`, for which the Potency was over 20 µM.

As for `COc1ccc(-c2nc3cnc(N4CCN(C)CC4)nc3n(CCC#N)c2=O)cc1`, the Potency is over 20 µM.

As to `CN(C)c1ncc2nc(-c3cccs3)c(=O)n(-c3ccccc3)c2n1`, the Potency is over 4 µM.

As to `O=S(=O)(c1ccccc1)N1CCC2(CCCN(Cc3ccncc3)C2)CC1`, the Potency was over 20 µM.

For `COc1ccc(Oc2ncc3nc(CCc4ccccc4)c(=O)n(C[C@H]4CCCO4)c3n2)cc1`, the Potency is over 20 µM.

As to `COc1ncc2nc(-c3cc(F)cc(F)c3)c(=O)n(CCC#N)c2n1`, the Potency is over 20 µM.
